Compound activity as filed in PubChem.
Compounds with a hit are over-represented: about 9.1% of the library has one in this group of screens.
M1 agonist: agonists of M1 muscarinic receptor. CHO-M1 cells, Fluo-4 calcium fluorescence, agonist mode; hits give high values. B-score at 10 µM. actives 3% (n = 64,000);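 active means fluorescence rise, raw or as B-score row- and column-corrected plate score, outside the 99.7% band of its plate's samples, either direction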
D1 mod: D1 dopamine receptor (human) allosteric modulation. P21728. HEK293 D1, CRE-luciferase, dopamine EC30 potentiation; actives deviate in either direction. B-score at 10 µM. actives 5.9% (n = 58,000);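 active means luminescence count or its row- and column-corrected plate score outside the 99.7% band of the plate's sample wells, on either side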
Htt clearance: mutant huntingtin protein clearance. AID 853. HeLa Exon1htt(103Q)mCFP, aggregate imaging; zero = plate's median compound well. actives 0.42% (n = 47,000). inhibition, % at 1.5 µM;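 active means inhibition of aggregate fluorescence above about 70%, also judged a hit by eye on the cell image, limit read from the data, passing the limit was not always enough; inconclusive means no rule stated for this call; inactive means not judged a hit on image review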;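 further: cells exposed to compound for three days before fixation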
M1 antagonist: M1 muscarinic receptor (rat) antagonism. P08482. CHO-M1 cells, Fluo-4 calcium, ACh EC80 antagonist mode; hits give low values. B-score at 10 µM. actives 3.4% (n = 64,000). AID 628;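 active means calcium fluorescence response, raw or row-and-column corrected B-score, differing from the plate sample mean either way at a set confidence level, mostly lower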
Target sequence (P08482 whole entry, looked up): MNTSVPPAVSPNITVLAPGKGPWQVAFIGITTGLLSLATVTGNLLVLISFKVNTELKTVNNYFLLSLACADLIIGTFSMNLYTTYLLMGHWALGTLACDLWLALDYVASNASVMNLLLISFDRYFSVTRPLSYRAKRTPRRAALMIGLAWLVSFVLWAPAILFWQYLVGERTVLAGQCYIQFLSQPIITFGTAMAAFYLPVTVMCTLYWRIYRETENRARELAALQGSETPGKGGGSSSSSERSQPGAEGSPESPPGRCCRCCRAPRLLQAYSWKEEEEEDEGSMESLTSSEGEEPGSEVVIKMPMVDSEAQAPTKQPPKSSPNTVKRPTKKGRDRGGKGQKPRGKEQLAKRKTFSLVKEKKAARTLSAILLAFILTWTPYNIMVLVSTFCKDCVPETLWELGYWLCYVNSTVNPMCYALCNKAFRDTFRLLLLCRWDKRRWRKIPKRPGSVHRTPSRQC
M1 ag confirm: confirmation of rat M1 muscarinic receptor agonists; shares compounds with M1 agonist; CHO-M1 cells, Fluo-4 calcium fluorescence, agonist mode; actives lie on both sides; fluorescence change (max-min) at 10 µM; actives 19% (n = 1,700); AID 1488;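 active means fluorescence change differs from the solvent-only DMSO control mean at a set confidence level in both duplicate runs; inconclusive means differs from solvent-only control mean in just one of two runs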;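 further: an EC20 dose of acetylcholine follows compound addition during the same imaging run; raw fluorescence intensity difference in instrument units with no normalization to controls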
M4 ag counter: rat M4 muscarinic agonism, M1 counter-screen. fluorescence change (max-min) at 10 µM. actives 9% (n = 1,700). CHO M4/Gqi5 cells, Fluo-4 calcium fluorescence, agonist mode; actives lie on both sides. shares compounds with M1 agonist;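 active means fluorescence change differing from the plate's solvent-only control wells at 99.7% confidence in both duplicates, whether higher or lower; inconclusive means differs from solvent controls in only one of two duplicates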
M1 antag conf: M1 muscarinic receptor (rat) antagonism, confirmed. shares compounds with M1 antagonist. CHO-M1 cells, Fluo-4 calcium, ACh EC80 antagonism; hits give low values. calcium response (max-min fluorescence) at 10 µM. actives 43% (n = 1,700). AID 677;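 active means calcium response below the same-plate mean of wells given acetylcholine alone at its 80%-effect dose, minus 3 SD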;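 further: raw fluorescence intensity difference in arbitrary instrument units and not normalized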
mGluR4 antag: selectivity test for M1 antagonists: human mGluR4 receptor | CHO-mGluR4 calcium flux, Fluo-4 fluorescence, glutamate EC80; hits give low values | AID 678 | actives 0.9% (n = 1,700) | shares compounds with M1 antagonist | fluorescence response (max-min) at 10 µM;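 active means fluorescence response below the plate's average for near-maximal glutamate wells, less 3 SD of those wells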;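 further: raw unnormalized fluorescence span taken in the window right after glutamate addition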
D1 mod confirm: confirmation of human D1 dopamine receptor allosteric modulators; luminescence at 10 µM; AID 642; shares compounds with D1 mod; actives 88% (n = 2,200); HEK293 D1 CRE-luciferase, dopamine EC30 potentiation; hits give high values;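 active means luminescence in either of two replicates above the same-plate mean plus 3 SD of the low-dose dopamine control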
D1 no dopamine: secondary test of D1 modulators: activity without dopamine; shares compounds with D1 mod; HEK293 D1 CRE-luciferase, luminescence, no dopamine; hits give high values; luminescence at 10 µM; actives 0.8% (n = 1,900); in the data active means luminescence above about 3900
Isoprot counter: isoproterenol response counter-screen activity for D1 modulators. actives 63% (n = 2,200). shares compounds with D1 mod. HEK293 D1 CRE-luciferase, isoproterenol EC30 counter-screen; hits give high values. AID 647. luminescence at 10 µM;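 active means luminescence in either replicate above plate mean of wells with a partly effective reference agonist dose plus 3 SD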;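 further: isoproterenol raises cAMP through native beta-adrenoceptor Gs so signal bypasses D1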
The depositor's hits bear a star; u = inconclusive; x = no result shown.

SMILES | M1 agonist | D1 mod | Htt clearance | M1 antagonist | M1 ag confirm | M4 ag counter | others
CC1CCCCN1CCNC(=O)c1cc2c(=O)n(C)c3ccccc3c2n1C (configuration not stated) | -2.7* | 0.41 | -12 | -4.2* | -17 | -25 | M1 antag conf=419*;mGluR4 antag=254
COc1ccc(OC)c(N(CC(=O)Nc2cccnc2)S(=O)(=O)c2ccc(C)cc2)c1 | x | x | 36 | x | x | x
COC(=O)c1ccc(C(=O)OC)c(NC(=O)COC(=O)C23CC4CC(CC(O)(C4)C2)C3)c1 | 5.3* | 3.1* | -6 | -1.7 | -6.2 | -22 | D1 mod confirm=5580*;D1 no dopamine=1192;Isoprot counter=2280
COc1cccc(NC=C2C(=O)OC3(CCCCC3)OC2=O)c1 | 2.7* | -0.15 | x | -0.46 | -11 | -44
CCOc1ccc(N=Cc2c(O)cc(C)oc2=O)cc1 | -3.4* | 0.8 | -27 | -10* | -13 | u | M1 antag conf=688;mGluR4 antag=203
COc1ccccc1N1CCN(C(=O)CSc2nc(-c3ccco3)cc(C(F)(F)F)n2)CC1 | 7.5* | -0.95 | -20 | -0.19 | -9.7 | -11
CCOC(=O)c1ccc(NC(=O)N2CCN(CCc3ccccc3)CC2)cc1 | -2.4* | -1.4 | x | -2.2* | -1.7 | -23 | M1 antag conf=459;mGluR4 antag=192
Cc1ccc(-c2nn[nH]n2)o1 | 4.3* | -0.68 | x | 0.095 | -15 | u
CC1CCCCC1NS(=O)(=O)c1ccc(S(=O)(=O)NCc2ccncc2)cc1 (configuration not stated) | 3.5* | -1.5 | x | -0.49 | -11 | -9.6
O=c1c2ccccc2c(C=Nc2ccc(Cl)cn2)c(O)n1-c1cc(Cl)ccc1N1CCOCC1 | 15* | -1.1 | 8 | 0.49 | -10 | -11
CCCCNC(=O)c1ccc2nc(-c3ccco3)c(-c3ccco3)nc2c1 | 10* | 3.8* | x | -0.57 | 9.4 | u | D1 mod confirm=8120*;D1 no dopamine=1444;Isoprot counter=2788
O=C(CC1(O)C(=O)N(Cc2ccccc2)c2ccccc21)c1ccncc1 (configuration not stated) | -0.00034 | -0.43 | -8 | 0.38 | x | x
CCc1nnc(NC(=O)c2ccc(N3C(=O)CCC3=O)cc2)s1 | -2.5* | -1.1 | x | -3.1* | u | 0.15 | M1 antag conf=694;mGluR4 antag=199
CNS(=O)(=O)c1ccc(OC)c(-c2nnc3c4ccccc4c(C)nn23)c1 | x | x | 4 | x | x | x
O=C(NCC(=O)N(c1ccccc1)C(C(=O)NC1CCCCC1)c1ccncc1)c1ccco1 (configuration not stated) | 2.5* | x | 31 | -0.025 | -11 | u
CC(C)COC(=O)C(C#N)c1nc2ccccc2nc1N1CCN(Cc2ccccc2)CC1 (configuration not stated) | -2.3* | -0.42 | -26 | -1.3* | 8.3 | -8.4 | M1 antag conf=631;mGluR4 antag=178
CCOC(=O)c1[nH]c2cc(OC)c(OC)cc2c1NC(=O)C(C)N1CCN(Cc2ccccc2)CC1 (configuration not stated) | 3.8* | 1.9 | x | -4.3* | u | -31
COc1ccc(NC(=O)CCN2C(=O)C3CC=C(Cl)CC3C2=O)cc1 (configuration not stated) | x | -0.67 | x | x | x | x
CCC(Sc1nc(N)cc(=O)[nH]1)C(=O)NC(C(=O)OC)c1ccccc1 (configuration not stated) | 3.2* | -0.61 | 69 | 0.87 | -11 | -44
CN(C)C(=O)NC(Nc1ccc(Cl)cc1Cl)C(Cl)(Cl)Cl (configuration not stated) | x | x | -12 | x | x | x
COCCCNc1c2c3c(cccc3[nH]c1=O)C(=O)c1ccccc1-2 | 466* | 3* | 52 | -13* | 3166* | 2818* | D1 mod confirm=8772*;D1 no dopamine=1436;Isoprot counter=2896
COc1ccc(CN2CCN(S(=O)(=O)c3ccc(F)cc3)CC2)c(OC)c1OC | x | x | -41 | x | x | x
CCc1nnc(NC(=O)c2c(O)c3cccc4c3n(c2=O)CC4)s1 | -0.21 | 0.22 | x | 0.74 | x | x
CCn1cc(C(=O)Nc2ccc(-n3cnnn3)c(OC)c2)c(=O)c2ccc(C)nc21 | -0.15 | 0.2 | 20 | -1.5 | x | x
CCC(CC)C(=O)Nc1c2c(nn1-c1ccc(OC)cc1)CS(=O)C2 (configuration not stated) | -2.4* | 1.5 | -21 | -3.3* | u | -36 | M1 antag conf=675;mGluR4 antag=175
SMILES | M1 agonist | D1 mod | Htt clearance | M1 antagonist | M1 ag confirm | M4 ag counter | others
Cc1nn(-c2ccccc2)c(C)c1NS(=O)(=O)c1ccccc1 | -0.87 | -0.51 | -163 | 0.034 | x | x
Cc1nn(-c2ccccc2)c(C)c1C(=O)OCC(=O)N1CC(=O)Nc2ccccc21 | -0.15 | -0.37 | -30 | 0.33 | x | x
CC(=O)Oc1ccccc1-c1nc(C)nc(N(C)C(C)=O)n1 | 2.4 | 0.0036 | x | 0.042 | x | x
CC(C)n1c(N2CCN(CC(=O)Nc3ccc4c(c3)OCCO4)CC2)nc2ccccc21 | 4* | 0.072 | x | -1.2 | -22* | u
Cc1nnc2n(C3CCCCC3)c(=O)c3c4c(sc3n12)COC(C)(C)C4 | -0.0025 | x | x | -0.55 | x | x
Cc1nn(C)c(C)c1NC(=O)CCSc1nc(-c2ccco2)cc(C(F)(F)F)n1 | 34* | 1.4 | -44 | -3.7* | -8.3 | -32
COc1cc(C2CC(=O)Nc3ccccc3S2)cc(OC)c1OC (configuration not stated) | 5.9* | -1.8 | x | -1.5 | -7.2 | u
COc1ccc(CC(C(=O)Nc2cc(C)ccc2C)/C(N)=N/O)cc1 (configuration not stated) | 2.4* | 0.03 | -10 | -0.4 | u | -49
CCOc1ccc(S(=O)(=O)N2CCN(c3ccccc3OC)CC2)c2cccnc12 | 5.2* | x | -3 | -0.52 | -16 | -49
CCN(CC)CCN=C1CCCc2ccccc2N1 | -0.0003 | -0.49 | x | -0.31 | x | x
Cc1cc2c3nonc3ccc2n1-c1ccccc1 | 1.1 | 1.1 | x | 0.11 | x | x
CCN1CCN(Cc2nc3c(c(=O)n(C)c(=O)n3C)n2Cc2ccc(Cl)cc2Cl)CC1 | -0.61 | 0.071 | x | 0.78 | x | x
CCOc1ccccc1NC(=O)CC1Nc2cc(C)c(C)cc2NC1=O (configuration not stated) | -2.3* | 1.3 | -40 | -2.6* | -10 | -41 | M1 antag conf=597;mGluR4 antag=232
